A number with no mark means an inactive call.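 How the source made its calls: active means activity change under -35% in any replicate well, with more than 20 beads read in that well; inactive means the rest.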
Target: Caspase recruitment domain-containing protein 9 (Homo sapiens) + E3 ubiquitin-protein ligase TRIM62 (Homo sapiens) (UniProt Q9H257+Q9BVG3)
Assay: CARD9/TRIM62 protein interaction inhibitors – cell lysate, HEK293FT lysates, Luminex bead ELISA, primary screen (AID 1259341);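 further: PE anti-Flag signal of Flag-CARD9 captured by myc-TRIM62 beads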
Conditions: PE fluorescence, hits give low values, concentration not given here

Chain of Caspase recruitment domain-containing protein 9 (Homo sapiens) + E3 ubiquitin-protein ligase TRIM62 (Homo sapiens) (Q9BVG3 whole entry, looked up, the tested form may be a part): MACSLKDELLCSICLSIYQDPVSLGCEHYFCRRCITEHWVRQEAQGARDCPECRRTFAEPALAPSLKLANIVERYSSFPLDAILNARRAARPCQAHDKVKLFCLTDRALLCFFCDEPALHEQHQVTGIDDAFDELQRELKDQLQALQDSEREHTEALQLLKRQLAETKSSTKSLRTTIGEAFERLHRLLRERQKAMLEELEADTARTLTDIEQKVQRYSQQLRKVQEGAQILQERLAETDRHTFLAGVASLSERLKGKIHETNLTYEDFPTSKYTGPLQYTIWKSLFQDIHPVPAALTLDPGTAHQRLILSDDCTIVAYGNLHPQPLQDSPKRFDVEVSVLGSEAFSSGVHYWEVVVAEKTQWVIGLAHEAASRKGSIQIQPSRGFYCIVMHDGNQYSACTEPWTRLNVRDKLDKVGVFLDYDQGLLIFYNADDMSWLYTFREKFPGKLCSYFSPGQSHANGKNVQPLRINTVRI
Chain of Caspase recruitment domain-containing protein 9 (Homo sapiens) + E3 ubiquitin-protein ligase TRIM62 (Homo sapiens) (Q9H257 whole entry, looked up, the tested form may be a part): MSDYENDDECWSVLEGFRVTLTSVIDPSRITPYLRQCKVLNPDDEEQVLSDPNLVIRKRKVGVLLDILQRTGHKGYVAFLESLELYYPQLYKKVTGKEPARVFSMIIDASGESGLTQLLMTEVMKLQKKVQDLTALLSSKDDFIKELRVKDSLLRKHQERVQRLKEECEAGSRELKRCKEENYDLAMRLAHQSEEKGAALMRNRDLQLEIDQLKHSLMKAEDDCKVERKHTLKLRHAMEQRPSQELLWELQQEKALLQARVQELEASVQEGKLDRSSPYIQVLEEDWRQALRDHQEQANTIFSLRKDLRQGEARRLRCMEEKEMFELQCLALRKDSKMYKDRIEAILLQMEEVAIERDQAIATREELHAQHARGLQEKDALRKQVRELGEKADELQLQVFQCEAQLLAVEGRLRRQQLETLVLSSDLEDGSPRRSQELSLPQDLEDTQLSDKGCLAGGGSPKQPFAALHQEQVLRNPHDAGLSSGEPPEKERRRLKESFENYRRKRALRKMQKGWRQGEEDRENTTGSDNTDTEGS

| SMILES | activity change, negative = inhibition |
| --- | --- |
| Nc1c(C(=O)NCc2ccco2)c2nc3ccccc3nc2n1CCN1CCOCC1 | -14.4% |
| Cc1ccc(S(=O)(=O)Cc2ccc(C(=O)N3CCC4(CC3)OCCO4)o2)cc1 | 1.47% |
| O=C(NCCc1ccccc1)c1cc2cccnc2n(Cc2ccccc2)c1=O | -0.118% |
| O=C(NC1(C(F)(F)F)Oc2ccc(Cl)cc2O1)N1CCC2(CC1)OCCO2 (configuration not stated) | -0.512% |
| CCCCCn1c(NC(=O)c2ccco2)c(C(=O)OCC)c2nc3ccccc3nc21 | -11.3% |
| Nc1c2c(nc3ccccc13)CCN(Cc1ccccc1)C2 | -1.61% |
| O=C(Nc1ccon1)c1cc2cccnc2n(Cc2ccccc2)c1=O | 4.61% |

Reference: PubChem BioAssay AID1259341 (Broad Institute, 2017)
